Data: the supplement of paper PMC8728848
The full list was thinned out, with the strongest signals kept by preference.

Key:
Assay in all cases: glycan array binding signal (z-score within array); higher = stronger binding
Settings in all cases: glycan notation: IUPAC condensed, linker removed
[1] = target: Fuc(a1-2)Gal(b1-3)GlcNAc(b1-2)Man(a1-3)[Fuc(a1-2)Gal(b1-3)GlcNAc(b1-2)Man(a1-6)]Man(b1-4)GlcNAc(b1-4)GlcNAc
Procedure, shortened: (§1)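 Glycan array data came from 3228 arrays in the Consortium for Functional Glycomics database, and only arrays with an available protein sequence were kept. Glycan names were put into IUPAC-condensed notation, and columns mapping to the same glycan were averaged. The binding signal is a within-array Z-score, averaged across arrays of one protein sequence run at different concentrations or buffers and across linkers. A negative Z-score can be read as non-binding.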

[2] = target: Fuc(a1-2)Gal(b1-3)GlcNAc(b1-3)Gal(b1-4)Glc
Procedure, shortened: as §1

[3] = target: Fuc(a1-2)Gal(b1-4)GlcNAc(b1-2)Man(a1-3)[Fuc(a1-2)Gal(b1-4)GlcNAc(b1-2)Man(a1-6)]Man(b1-4)GlcNAc(b1-4)[Fuc(a1-6)]GlcNAc
Procedure, shortened: as §1

[4] = target: Fuc(a1-2)Gal(b1-4)GlcNAc(b1-3)[Fuc(a1-2)Gal(b1-4)GlcNAc(b1-6)]GalNAc
Procedure, shortened: as §1

[5] = target: Fuc(a1-2)[Gal(a1-3)]Gal(b1-4)GlcNAc
Procedure, shortened: as §1

[6] = target: Fuc(a1-2)[Gal(a1-3)]Gal(b1-4)GlcNAc(b1-6)GalNAc
Procedure, shortened: as §1

[7] = target: Fuc(a1-2)[GalNAc(a1-3)]Gal(b1-3)GlcNAc(b1-3)GalNAc
Procedure, shortened: as §1

[8] = target: Fuc(a1-2)[GalNAc(a1-3)]Gal(b1-4)GlcNAc(b1-3)GalNAc
Procedure, shortened: as §1

[9] = target: Fuc(a1-3)[Gal(b1-4)]GlcNAc(b1-3)Gal(b1-4)[Fuc(a1-3)]GlcNAc(b1-3)Gal(b1-4)[Fuc(a1-3)]GlcNAc
Procedure, shortened: as §1

[10] = target: Fuc(a1-3)[Gal(b1-4)]GlcNAc(b1-6)GalNAc
Procedure, shortened: as §1

[11] = target: Fuc(a1-3)[Gal(b1-4)]GlcNAc(b1-6)[Gal(b1-3)GlcNAc(b1-3)]Gal(b1-4)Glc
Procedure, shortened: as §1

Fuc(a1-4)GlcNAc = target: Fuc(a1-4)GlcNAc
Procedure, shortened: as §1

[12] = target: Gal(a1-3)Gal(b1-3)GlcNAc(b1-2)Man
Procedure, shortened: as §1

[13] = target: Gal(a1-3)Gal(b1-4)GlcNAc(b1-6)GalNAc
Procedure, shortened: as §1

[14] = target: Gal(b1-3)GalNAc(b1-4)Gal(b1-4)Glc
Procedure, shortened: as §1

[15] = target: Gal(b1-3)GlcNAc(b1-3)Gal(b1-4)GlcNAc
Procedure, shortened: as §1

[16] = target: Gal(b1-3)GlcNAc(b1-3)Gal(b1-4)GlcNAc(b1-6)[Gal(b1-3)GlcNAc(b1-3)]Gal(b1-4)Glc
Procedure, shortened: as §1

[17] = target: Gal(b1-3)GlcNAc(b1-6)[Gal(b1-3)]GalNAc
Procedure, shortened: as §1

[18] = target: Gal(b1-3)[Fuc(a1-4)]GlcNAc(b1-2)Man(a1-3)[Gal(b1-3)[Fuc(a1-4)]GlcNAc(b1-2)Man(a1-6)]Man(b1-4)GlcNAc(b1-4)[Fuc(a1-6)]GlcNAc
Procedure, shortened: as §1

[19] = target: Gal(b1-3)[Fuc(a1-4)]GlcNAc(b1-3)Gal(b1-4)[Fuc(a1-3)]GlcNAc
Procedure, shortened: as §1

[20] = target: Gal(b1-3)[Fuc(a1-4)]GlcNAc(b1-6)GalNAc
Procedure, shortened: as §1

[21] = target: Gal(b1-4)GlcNAc(b1-2)Man(a1-3)[Gal(b1-4)GlcNAc(b1-2)Man(a1-6)]Man(b1-4)GlcNAc(b1-4)[Fuc(a1-6)]GlcNAc
Procedure, shortened: as §1

[22] = target: Gal(b1-4)GlcNAc(b1-2)[Gal(b1-4)GlcNAc(b1-4)]Man(a1-3)[GlcNAc(b1-4)][Gal(b1-4)GlcNAc(b1-2)[Gal(b1-4)GlcNAc(b1-6)]Man(a1-6)]Man(b1-4)GlcNAc(b1-4)GlcNAc
Procedure, shortened: as §1

[23] = target: Gal(b1-4)GlcNAc(b1-3)Gal(b1-4)GlcNAc(b1-3)Gal(b1-4)GlcNAc(b1-2)Man(a1-3)[Gal(b1-4)GlcNAc(b1-3)Gal(b1-4)GlcNAc(b1-3)Gal(b1-4)GlcNAc(b1-2)Man(a1-6)]Man(b1-4)GlcNAc(b1-4)[Fuc(a1-6)]GlcNAc
Procedure, shortened: as §1

[24] = target: Gal(b1-4)GlcNAc(b1-3)Gal(b1-4)GlcNAc(b1-3)[Gal(b1-4)GlcNAc(b1-3)Gal(b1-4)GlcNAc(b1-6)]GalNAc
Procedure, shortened: as §1

[25] = target: Gal(b1-4)GlcNAc(b1-3)Gal(b1-4)GlcNAc(b1-6)[Gal(b1-3)]GalNAc
Procedure, shortened: as §1

B1: Aap arpt (Staphylococcus epidermidis) (protein)
chain: NNEAPQMSSTLQAEEGSNAEAPQSEPTKAEEGGNAEAAQSEPTKAEEGGNAEAPQSEPTKAEEGGNAEAAQSEPTKTEEGSNVKAAQSEPTKAEEGSNAEAPQSEPTKTEEGSNAKAAQSEPTKAEEGGNAEAAQSEPTKTEEGSNAEAPQSEPTKAEEGGYAEAPQSEPTKTEEGGNAEAPNVPTIKA
glycan array binding signal (z-score) [1]: 1.6
glycan array binding signal (z-score) [2]: 0.811
glycan array binding signal (z-score) [3]: -0.547
glycan array binding signal (z-score) [4]: -1.34
glycan array binding signal (z-score) [5]: 0.036
glycan array binding signal (z-score) [6]: -0.475
glycan array binding signal (z-score) [7]: -0.103
glycan array binding signal (z-score) [8]: -0.617
glycan array binding signal (z-score) [9]: 0.278
glycan array binding signal (z-score) [10]: 0.096
glycan array binding signal (z-score) [11]: -0.249
glycan array binding signal (z-score) (Fuc(a1-4)GlcNAc): 0.688
glycan array binding signal (z-score) [12]: -0.261
glycan array binding signal (z-score) [13]: 3.25
glycan array binding signal (z-score) [14]: 0.305
glycan array binding signal (z-score) [15]: -1.2
glycan array binding signal (z-score) [16]: 0.709
glycan array binding signal (z-score) [17]: 0.662
glycan array binding signal (z-score) [18]: 2.23
glycan array binding signal (z-score) [19]: -1.72
glycan array binding signal (z-score) [20]: -0.35
glycan array binding signal (z-score) [21]: 0.746
glycan array binding signal (z-score) [22]: -1.6
glycan array binding signal (z-score) [23]: 2.73
glycan array binding signal (z-score) [24]: 2.68
glycan array binding signal (z-score) [25]: 2.97
